In the library only some 3.4% were active in any assay of this set; here they are far more common.
USP28 block: inhibitors of human USP28 deubiquitinase | Q96RU2 | purified USP28, Ub-rhodamine cleavage fluorescence, 30 min | inhibition, % at 25 µM | 47,000 tested, 3% active | AID 1645857
Target sequence (Q96RU2 whole entry, looked up): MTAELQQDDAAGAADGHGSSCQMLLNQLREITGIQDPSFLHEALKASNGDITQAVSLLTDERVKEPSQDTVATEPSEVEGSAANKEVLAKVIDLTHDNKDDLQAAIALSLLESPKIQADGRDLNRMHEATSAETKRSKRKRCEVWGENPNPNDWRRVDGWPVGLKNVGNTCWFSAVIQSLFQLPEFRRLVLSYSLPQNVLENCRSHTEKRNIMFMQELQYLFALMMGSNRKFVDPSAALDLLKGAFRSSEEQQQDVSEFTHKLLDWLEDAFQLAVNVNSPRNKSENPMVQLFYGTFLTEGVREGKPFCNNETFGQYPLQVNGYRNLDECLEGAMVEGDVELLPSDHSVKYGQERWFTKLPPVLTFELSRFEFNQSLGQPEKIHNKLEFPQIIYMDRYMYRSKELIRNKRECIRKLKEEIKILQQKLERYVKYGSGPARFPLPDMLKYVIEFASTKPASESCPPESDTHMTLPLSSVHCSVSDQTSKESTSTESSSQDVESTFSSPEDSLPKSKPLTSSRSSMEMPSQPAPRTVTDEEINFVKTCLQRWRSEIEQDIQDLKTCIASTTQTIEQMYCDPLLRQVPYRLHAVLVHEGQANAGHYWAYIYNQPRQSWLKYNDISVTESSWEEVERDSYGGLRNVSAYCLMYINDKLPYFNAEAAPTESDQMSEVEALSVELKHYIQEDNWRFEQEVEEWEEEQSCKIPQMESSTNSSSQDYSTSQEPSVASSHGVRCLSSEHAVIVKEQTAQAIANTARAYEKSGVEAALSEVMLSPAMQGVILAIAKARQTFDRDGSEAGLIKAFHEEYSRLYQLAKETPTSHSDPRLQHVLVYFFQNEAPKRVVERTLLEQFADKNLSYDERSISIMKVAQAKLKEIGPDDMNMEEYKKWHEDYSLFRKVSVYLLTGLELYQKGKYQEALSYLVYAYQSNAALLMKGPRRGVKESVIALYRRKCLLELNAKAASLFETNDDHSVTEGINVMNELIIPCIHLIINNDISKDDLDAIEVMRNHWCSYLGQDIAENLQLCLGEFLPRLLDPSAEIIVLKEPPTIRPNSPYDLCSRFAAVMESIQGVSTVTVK
OTUD3 block: blocks human OTUD3 ubiquitin-rhodamine cleavage | Q5T2D3 | purified OTUD3, Ub-rhodamine fluorescence, 2 h | inhibition, % at 25 µM | 47,000 tested, 0.7% active
* = called active by the depositor; / = no result given. No stated cut-off is given here; in the data, active means inhibition above about 30%; inactive means the rest.

SMILES	USP28 block	OTUD3 block
C=C1C=C(CCC(=O)O)C(=O)OC1/C=C/C=C/C (stereo unspecified)	99.2*	96.5*
C(=C\c1ccccc1)/CSc1nnc(-c2ccco2)o1	32.0*	9.6
O=C(CNc1ccc(F)c(Cl)c1)Nc1ccc2c(c1)OCCO2	63.5*	6.5
NS(=O)(=O)c1ccc(CCNC(=O)c2c(Cl)nc3sccn23)cc1	21.6	10.6
O=C(NCCCc1nc2ccccc2n1Cc1c(F)cccc1Cl)c1ccco1	5.2	6.0
COc1cccc(Cn2nc(C(=O)O)c3ccccc3c2=O)c1	38.3*	-2.9
CCN(c1ccc2c(c1)OCO2)S(=O)(=O)c1ccc2c(c1)c(=O)n(C)c(=O)n2C	-81.8	-98.3
COc1cc2c(cc1OC)-c1cc(N(C(C)=O)c3ccc4c5c(cccc35)CC4)nc(=O)n1CC2	-16.0	-24.6
COc1ccccc1-c1nnc2sc(COc3ccc(F)cc3)nn12	/	6.1
O=C(Nc1ccc2c(c1)OCCO2)C1=CCN(Cc2ccccc2F)CC1	39.7*	4.1
CS(=O)(=O)c1cccc(-c2nnc(NC(=O)c3ccc(Cc4ccccc4)cc3)o2)c1	18.9	13.4
O=C(CSc1nc2ccccc2[nH]1)Nc1ccc2c(c1)OCCO2	45.8*	13.6
COc1ccccc1CNC(=O)CCc1c(C)c2c(C)nn(-c3ccccc3)c2n(C)c1=O	7.3	18.3
CC(=O)c1ccc(N2CCN(c3cccc(Cl)c3)CC2)s1	-18.7	-16.8
Cc1ccc2nc(NC(=O)/C=C/c3ccc4c(c3)OCO4)sc2c1	13.7	8.1
O=C(COC(=O)c1ccc2c(=O)n3c(nc2c1)CCCCC3)NCC1CCCCC1	40.9*	9.0
COc1ccc(NC(=O)CC(=O)c2ccc([N+](=O)[O-])cc2)cc1S(=O)(=O)Nc1ccc(Br)cc1	42.4*	23.2
CCOC(=O)c1nc(Nc2ccc(OC)c(Cl)c2)c2ccccc2n1	16.6	11.4
Cc1ccccc1Cn1cc(SCC(=O)Nc2ccc3c(c2)OCCO3)c2ccccc21	50.3*	22.5
CCC(=O)c1ccc(OCC(=O)Nc2ccc(C#N)cc2)cc1	3.9	8.6
CCOC(=O)C1CCN(C(=O)CCC(=O)Nc2ccc(Oc3ccccc3)cc2)CC1	8.2	16.1
Cc1cc(N2CCN(C)CC2)n2nc(CN3CCCC(C)C3)nc2n1 (stereo unspecified)	-20.2	-8.9
CC(C)CCCCCCCCCCC(=O)N(C)[C@H](CO)C(=O)N[C@H](C)C(=O)NCC(=O)N(C)C1C(=O)N[C@@H](C)C(=O)NC(C(=O)O)Cc2ccc(O)c(c2)-c2cc1ccc2O (stereo partly specified)	56.0*	6.2
Cc1ccc2c(c1)CCCN2C(=O)c1cn(-c2ccccc2)nc1-c1cccnc1	-26.7	-27.1
O=c1c2cc(NS(=O)(=O)c3ccc4c(c3)OCCO4)ccc2ncn1Cc1ccccc1	11.0	2.4
SMILES	USP28 block	OTUD3 block
CC(NC(=O)c1cc2c(F)cccc2[nH]1)c1ccccn1 (stereo unspecified)	/	-0.4
CCn1nccc1C1CCCN1C(=O)Nc1ccc(C)c(C)c1 (stereo unspecified)	2.2	4.2
O=C(COc1ccc(F)cc1)Nc1noc(-c2ccccc2)n1	44.1*	-0.9
CSc1ccc(CNC(=O)CC2CCN(S(=O)(=O)c3ccc(C)cc3)CC2)cc1	30.4*	5.7
Cc1sc2ncnc(OCc3ccc(F)cc3Cl)c2c1C	57.6*	13.2
CN1[C@@H](CCC(=O)N2CC[C@@H](O)C2)CNC(=O)[C@@H]2[C@H]1CCN2C1CCCCC1	-10.3	-4.9
O=C(C1CCC1)N1CCOC(c2ncc(Cc3ccc(F)cc3)o2)C1 (stereo unspecified)	-4.6	-2.8
Cc1cn[nH]c1C1CCCCN1C(=O)c1cc2c([nH]c1=O)CCCC2 (stereo unspecified)	0.4	-0.2
c1ccc2c(-c3nc(C4CC4)no3)nnc(NCCCN3CCOCC3)c2c1	14.1	18.1
Nc1c(C(=O)Nc2ccc3c(c2)OCO3)sc2nc(-c3cccnc3)ccc12	32.9*	0.1
O=C(NCc1ccccc1F)c1ccc(Cl)c(S(=O)(=O)N2CCCCC2)c1	38.4*	15.9
CC1CC(=O)c2c(O)cccc2O1 (stereo unspecified)	3.7	6.6
COc1ccc(C(=O)NCc2nnc(SC/C=C/c3ccccc3)o2)cc1	16.0	8.0
Cc1ccc(C)c(N(C(C)C(=O)NCc2ccncc2)S(C)(=O)=O)c1 (stereo unspecified)	17.0	8.0
COc1ccc(CC(=O)N2CCN(c3ccc(-n4cccn4)nn3)CC2)cc1	25.9	2.0
Cc1sc(-c2cccnc2)nc1OC(=O)c1ccc(Cl)c(Cl)c1	5.7	-4.1
CC(Sc1nnc(-c2ccccc2F)n1Cc1ccccc1)C(=O)N1CCc2ccccc21 (stereo unspecified)	17.7	25.1
Fc1cccc(Cl)c1CSc1nnc(C2CCNCC2)o1	15.1	9.5
CC(=O)Nc1cccc(NC(=O)CSc2ccc(-c3ccc4c(c3)OCO4)nn2)c1	3.5	9.5
CCOc1ccc(CCNC(=O)c2cccc3c2C(=O)N(c2ccc(OC)cc2)C3)cc1OCC	2.8	7.7
CC(=O)c1sc(NC(=O)/C=C/c2ccccc2)nc1-c1ccccc1	4.8	3.3
O=C(NCc1ccccc1Cl)c1ccc2cn[nH]c2c1	55.5*	2.1
Fc1ccc(-c2nnc(Cc3nc(-c4ccccc4F)no3)o2)cc1	0.0	7.9
CC1=C(c2ccc(C)c(C)c2)S(=O)(=O)NC1=NCC(=O)NCc1cccc(C)c1	3.1	-2.3
c1ccc(CNc2ncnc3c2[nH]c2ccccc23)nc1	1.1	7.8
SMILES	USP28 block	OTUD3 block
CCn1cc(S(=O)(=O)NCc2cc(F)cc(F)c2)c2cccnc21	11.4	10.4
COc1ccc(NC(=O)COC(=O)Cn2cnc3ccccc32)cc1OC	-9.7	-7.4
CSc1cccc(NC(=O)CCc2c(C)nc3ncnn3c2C)c1	-2.1	-3.2
CCOC(=O)c1csc(NC(=O)c2cc(-c3ccccc3)nc3ccccc23)n1	5.9	6.7
Cc1noc(C)c1CC(=O)N1CCC[C@@H]2[C@H]1C/C=C/Cc1ccccc1OCC(=O)N2C	1.3	13.5
Cc1cc(O)ccc1NC(=O)CC(NCCc1ccccc1)C(=O)O (stereo unspecified)	7.8	10.1
O=C(NCC1CCCO1)c1cc(=O)[nH]c2ccccc12 (stereo unspecified)	1.3	0.0
CC1OC2CC(=O)OC2C2=C1C(=O)c1c(O)cccc1C2=O (stereo unspecified)	56.4*	45.0*
CCOC(=O)c1cnc2c(F)ccc(F)c2c1Sc1ccc(Cl)cc1	6.4	-4.6
O=C(Nc1ccccc1Cl)c1ccc(CN2CCC(Cc3ccccc3)CC2)cc1	-13.7	2.7
NS(=O)(=O)c1cccc(NS(=O)(=O)c2ccc(/C=C/C(=O)OCC(=O)c3ccc(Br)cc3)cc2)c1	58.9*	4.7
O=C(COC(=O)c1cc(Cl)ccc1O)Nc1ccc2c(c1)OCCO2	13.9	16.2
O=C(O)c1nccnc1C(=O)N1CCc2ccccc2C1	46.5*	21.6
Cn1c(SCC(=O)Nc2ccc3c(c2)OCCO3)nnc1C(F)(F)F	9.6	0.2
Cc1ccc(-c2nc(NC(=O)COc3cc(C)cc(C)c3)no2)cc1	-8.6	-7.2
